Source: PubChem BioAssay (National Center for Advancing Translational Sciences (NCATS))
Pol eta inh-1 = qHTS for Inhibitors of Polymerase Eta; Potency, µM (top dose mostly 114 µM), for inactives: at the highest dose activity change, negative = inhibition, hits mostly inhibitors; recombinant Pol eta, fluorescent DNA replication assay; hit rate 1.2% among 390,000; DNA polymerase eta (Homo sapiens), Q9Y253; AID 588591, 2011; also: potency is read from the fitted curve at half-maximal effect; % is scaled to controls: 0 for no effect and ±100 for the full control effect
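Fluorescent replication assay: 50 nM final substrate added after a 15 min room-temperature compound preincubation with 10 nM enzyme. Signal taken at 0 min and again at 10 min.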
FEN1 inhibitor = qHTS Assay for the Inhibitors of Human Flap endonuclease 1 (FEN1) | hit rate 0.35% among 390,000 | Recombinant FEN1 flap cleavage, fluorescence, 15 min | P39748 | Potency, µM (doses to about 114 µM), for the others: at the top dose activity change, negative = inhibition, most hits filed as inhibitors | AID 588795, 2011; also: potency is read from the fitted curve at half-maximal effect; % is scaled to controls: 0 for no effect and ±100 for the full control effect; nearly all actives have a fitted effect of over 65% in size
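FEN1 at 10 nM, compound pretreatment for 15 min (room temperature), 50 nM final substrate to initiate; endpoint reads at 0 and 15 min; DMSO-only plates used as vehicle background.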
WRN helicase inh = qHTS for Inhibitors of WRN Helicase; Potency, µM (doses to about 114 µM), for inactives: top-dose activity change, negative = inhibition, actives largely listed as inhibitors; hit rate 0.46% among 360,000; Bifunctional 3'-5' exonuclease/ATP-dependent helicase WRN (Homo sapiens), Q14191; WRN helicase unwinding, fluorescent forked duplex, kinetic; also: potency is read from the fitted curve at half-maximal effect; % is scaled to controls: 0 for no effect and ±100 for the full control effect; nearly all actives have a fitted effect of over 55% in size
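Fluorescence dequenching readout, ex 525 nm/em 598 nm, kinetic mode: forked duplex DNA (100 nM final) with adjacent fluorophore and quencher unwound by WRN (20 nM final) with 2 mM ATP. Compound preincubation 15 min, room temperature.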
Pol kappa inh-1 = qHTS for Inhibitors of Polymerase Kappa | purified Pol kappa, fluorescent DNA synthesis assay, 10 min | Potency, µM (titrated, usually from 107 µM), inactives show at the top dose activity, negative = inhibition, most hits filed as inhibitors | hit rate 0.53% among 400,000 | AID 588579, 2011; also: potency is read from the fitted curve at half-maximal effect; % is scaled to controls: 0 for no effect and ±100 for the full control effect
Target sequence (Q9UBT6 whole entry, looked up): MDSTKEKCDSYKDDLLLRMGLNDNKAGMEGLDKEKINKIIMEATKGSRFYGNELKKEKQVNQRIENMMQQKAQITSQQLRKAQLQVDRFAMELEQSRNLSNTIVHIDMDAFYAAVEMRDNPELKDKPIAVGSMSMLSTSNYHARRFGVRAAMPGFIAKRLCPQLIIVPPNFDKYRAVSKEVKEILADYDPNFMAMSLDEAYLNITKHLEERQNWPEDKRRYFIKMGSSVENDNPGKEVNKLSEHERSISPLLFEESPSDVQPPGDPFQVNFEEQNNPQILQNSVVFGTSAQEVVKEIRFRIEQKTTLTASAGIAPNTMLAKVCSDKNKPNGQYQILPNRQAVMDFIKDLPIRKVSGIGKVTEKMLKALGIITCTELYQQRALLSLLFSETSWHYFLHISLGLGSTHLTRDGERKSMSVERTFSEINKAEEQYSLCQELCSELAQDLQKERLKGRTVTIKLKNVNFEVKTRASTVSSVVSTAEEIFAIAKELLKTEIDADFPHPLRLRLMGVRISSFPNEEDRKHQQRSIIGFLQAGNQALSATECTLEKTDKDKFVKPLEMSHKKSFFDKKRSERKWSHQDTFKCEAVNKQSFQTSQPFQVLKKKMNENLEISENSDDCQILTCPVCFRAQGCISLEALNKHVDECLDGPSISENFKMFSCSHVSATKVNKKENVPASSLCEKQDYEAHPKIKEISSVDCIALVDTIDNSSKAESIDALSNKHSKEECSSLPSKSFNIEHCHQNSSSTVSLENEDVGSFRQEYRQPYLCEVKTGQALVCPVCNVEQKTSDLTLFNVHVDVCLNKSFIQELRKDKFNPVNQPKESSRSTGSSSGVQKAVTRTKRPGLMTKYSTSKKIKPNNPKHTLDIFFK
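Fluorescent qHTS in 1536-well format: enzyme (10 nM) and compound sat 15 min at room temperature before 50 nM substrate (final) was added. Signal taken at 0 and 10 min; no-enzyme buffer wells were negative controls.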
Pol beta inh = qHTS Assay for Inhibitors of DNA Polymerase Beta; Pol beta primer extension/strand displacement, fluorescence kinetic; Potency, µM (series often up to 114 µM), for the others: at the top dose activity change, negative = inhibition, actives largely listed as inhibitors; hit rate 1.3% among 340,000; AID 485314, 2010; also: potency is read from the fitted curve at half-maximal effect; % is scaled to controls: 0 for no effect and ±100 for the full control effect
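Kinetic readout of DNA synthesis with strand displacement by Pol beta. Compound and 10 nM enzyme sit 15 min at room temperature; 50 nM substrate starts the reaction, read immediately and at 10 min.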
Pol iota inh = qHTS for Inhibitors of Polymerase Iota; Potency, µM (highest dose often 115 µM), inactives show at the top dose activity, negative = inhibition, hits mostly inhibitors; hit rate 1% among 390,000; Pol iota fluorescent replication assay, 10 min; AID 588590, 2011; also: potency is read from the fitted curve at half-maximal effect
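Fluorescent replication assay read twice, at 0 min and 10 min after adding 50 nM (final) substrate. Enzyme (10 nM) and compounds were first incubated 15 min at room temperature; enzyme-free buffer wells were negative controls.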
TbPGK inh = qHTS for inhibitors of Phosphogylcerate Kinase: Hit Validation Screen. shares compounds with Pol kappa inh-1. TbPGK coupled GAPDH assay, Kinase-Glo luminescence. Potency, µM (top dose mostly 57.5 µM), without a hit: at the top dose activity change, negative = inhibition, actives largely listed as inhibitors. hit rate 79% among 500. AID 686980, 2013; also: potency is read from the fitted curve at half-maximal effect; % is scaled to controls: 0 for no effect and ±100 for the full control effect; nearly all actives have a fitted effect of over 65% in size
POLI cherry-pick = qHTS for Inhibitors of Polymerase Iota: Confirmatory Assay for Cherry-picked Compounds | shares compounds with Pol kappa inh-1 | Pol iota primer extension, TAMRA/BHQ fluorescence | Potency, µM, actives largely listed as inhibitors | hit rate 77% among 1,500 | AID 720496, 2013; also: potency is read from the fitted curve at half-maximal effect
GALK confirm = Confirmation Assay for Inhibitors of Human Galactokinase (GALK). hit rate 70% among 150. AID 2015, 2009. shares compounds with Pol eta inh-1. Potency, µM (series often up to 115 µM), inactives show at the top dose activity, negative = inhibition, usual class: inhibitors. purified GALK, Kinase-Glo ATP depletion luminescence
Redox cycling = Confirmatory Assay for Inhibitors of Human Galactokinase (GALK): Phenol-HRP redox assay counterscreen. hit rate 40% among 150. AID 2035, 2009. Phenol red-HRP H2O2 redox cycling, absorbance 600 nm. shares compounds with Pol eta inh-1. Potency, µM (titrated, usually from 115 µM), inactives show at the highest dose activity change, negative = H2O2 signal, actives largely listed as inhibitors
HEK293 tox = Secondary Assay for Inhibitors of Human Galactokinase (GALK): HEK-293 Cell Viability Assay. shares compounds with Pol eta inh-1. HEK-293 viability, ATP luminescence (CellTiter-Glo), 24/48 h. Potency, µM (doses to about 46.1 µM), for inactives: top-dose activity change, negative = cytotoxicity, actives largely listed as inhibitors. hit rate 10% among 170; also: potency is read from the fitted curve at half-maximal effect; % is scaled to controls: 0 for no effect and ±100 for the full control effect
Pol kappa inh-2 = qHTS for Inhibitors of Polymerase Kappa: Confirmatory Assay for Cherry-picked Compounds | shares compounds with Pol eta inh-1 | purified Pol-kappa, fluorescent strand-displacement substrate | Potency, µM, actives largely listed as inhibitors | hit rate 76% among 920 | AID 720501, 2013; also: potency is read from the fitted curve at half-maximal effect
Pol eta inh-2 = qHTS for Inhibitors of Polymerase Eta: Confirmatory Assay for Cherry-picked Compounds. shares compounds with Pol eta inh-1. Pol eta primer extension, TAMRA/BHQ fluorescence, 10 min. Potency, µM, actives largely listed as inhibitors. hit rate 64% among 2,600; also: potency is read from the fitted curve at half-maximal effect
* hit, by the source's call; ? = inconclusive; / = no result shown; [ ] = another dose, or the depositor's remark. Compounds with a hit are over-represented: about 2.4% of the library has one in this group of screens. Calls follow the shape of the dose curve; as a rule, active = well fitted curve in the direction sought with a large enough effect; inconclusive = small, poorly fitted or top-dose-only effect, or another doubt; inactive = no such curve, though single readings can be large; an effect the other way counts as inactive or inconclusive.

SMILES	Pol eta inh-1	FEN1 inhibitor	WRN helicase inh	Pol kappa inh-1	Pol beta inh	Pol iota inh	POLI cherry-pick	Pol eta inh-2	others
O/C=c1\ccc2cccc3nc(C(F)(F)F)nc1c23	25µM*	79µM*	79µM*	?	3.2µM*	0.89µM*	67*	48*	Pol kappa inh-2=?
CC(/C=C/c1ccc(N(C)C)cc1)=N\N=C(/N)SC1CC(=O)N(c2ccc(C(=O)O)cc2)C1=O (stereo not drawn)	45µM*	3%	-20%	-14%	4%	15%	67*	?	Pol kappa inh-2=42*
S=c1[nH]nc(-c2ccncc2)n1/N=C/C=C/c1ccco1	28µM*	?	?	-89%	20µM*	?	42*	27*	Pol kappa inh-2=30*
Cc1ccc(-c2nc3c(c(=O)[nH]c(=O)n3Cc3ccccc3)n2C)o1	11µM*	1%	-13%[11.6 µM]	?	10µM*	11µM*	?	76*
Cc1ccc(NC(=O)CN2C(=O)N/C(=C/c3cc(C)n(-c4ccc(C(=O)O)cc4)c3C)C2=O)cc1	22µM*	-10%	-7%[11.6 µM]	?	50µM*	35µM*	42*	27*	Pol kappa inh-2=24*
COc1ccc(/C=C/C(=O)OCC(=O)NCc2ccco2)cc1OC	50µM*	-2%	-9%[11.6 µM]	?	40µM*	22µM*	?	?
O=c1c(-c2ccccc2)nc2cnc(Oc3cccc(Cl)c3)nc2n1C[C@H]1CCCO1	/	/	/	-1%[60.1 µM]	/	/	/	/
Cc1ccc(-c2c(C3C4C=CCCC4(C)C(=O)N3Cc3ccccc3)ccc3ccccc23)cc1 (stereo not drawn)	/	-14%	/	-6%	/	-15%	/	/
Cc1cc(SCC(=O)Nc2ccc3[nH]c(=O)[nH]c3c2)nc2ccccc12	40µM*	-9%	?	-4%	/	?	60*	/	Pol kappa inh-2=?
O=C(COC(=O)c1ccc(S(=O)(=O)Nc2ccccc2)cc1)NCc1ccco1	7%	-2%	-23%	-21%	?	1%	/	/
C=CCOc1ccc(C=NNc2ccc(S(=O)(=O)Nc3ccccc3C(=O)O)cc2[N+](=O)[O-])cc1OC	?	?	50µM*	?	/	14µM*	19*	85*	TbPGK inh=5.2µM*;Pol kappa inh-2=?
CCOC(=O)CC(NS(=O)(=O)c1ccc2[nH]cc(C(=O)O)c(=O)c2c1)c1ccc(OCC)c(OC)c1 (stereo not drawn)	4µM*	-17%	1%[11.6 µM]	50µM*	3.5µM*	20µM*	34*	27*
C/C=C\C=C\C(=O)N1CC2(CC(c3cccc(NC(=O)CC)c3)=NO2)C[C@H]1C(N)=O (stereo partly drawn)	35µM*	?	?	79µM*	-21%	?	12*	54*
CCc1nnc(NS(=O)(=O)c2ccc(N/C=C\C(=O)c3ccc4ccccc4c3)cc2)s1	50µM*	?	50µM*	-27%	?	?	?	76*
O=C(COC(=O)c1cc2c(s1)CCC2)Nc1ccc(F)cc1	18µM*	-3%	?	32µM*	8.9µM*	20µM*	24*	24*
COc1ccc(N(Cc2cc3cccc(C)c3[nH]c2=O)C(=O)c2cccc(Cl)c2)cc1	-18%	-11%	/	-4%	5%	-5%	/	/
O=C1c2cc([N+](=O)[O-])cc3cc([N+](=O)[O-])cc(c23)C(=O)N1c1ccccn1	16µM*	?	?	?	?	?	67*	30*	Pol kappa inh-2=21*
C/C(=N\NC(=O)c1cc(-c2cccc([N+](=O)[O-])c2)n[nH]1)c1ccccc1O	8.9µM*	?	?	-32%	11µM*	-11%	47*	/	Pol kappa inh-2=84*
CCOc1ccccc1NC(=O)CN(C)S(=O)(=O)c1ccc2[nH]c(=O)oc2c1	-15%	-7%	4%	-3%	-1%	1%	/	/
N#Cc1cccc(S(=O)(=O)N2CCN(S(=O)(=O)c3ccc4c(c3)OCCO4)CC2)c1	/	-11%	/	-22%	/	6%	/	/
Cn1c(SCC(=O)Nc2cccc(C(=O)O)c2)nnc1-c1cc2cc(Br)ccc2o1	?	-13%	-7%[11.6 µM]	-17%	?	?	?	?
CN(C)N=Nc1ccc(/C=C2\C=Cc3ccccc32)cc1	/	-12%	/	-7%	/	5%	/	/
COc1ccc(S(=O)(=O)N(CC(=O)O)c2ccccn2)cc1	-2%	1%	-3%	-13%	7%	45%	/	/
COc1cc2c(cc1OC)CN(C(=O)CN1CCN(S(=O)(=O)c3ccccc3Br)CC1)CC2	-6%	-3%	7%	1%	8%	14%	/	/
CC1=C(c2ccc(C)c(C)c2)S(=O)(=O)N=C1N1CCC(C(=O)NCCc2ccc(Cl)cc2)CC1	-6%	2%	/	-1%	?	?	/	/
